# A selection: hits, their analogues and other compounds. The true share with any hit is near 1.3%.
# VLA-4 inh – inhibition in a human VLA-4 binding assay | inhibition, % (about 7 µM as worked out from the volumes in the protocol) | P13612 | 330,000 compounds, 0.2% hits | AID 2557 | VLA-4 expressing cells, ligand binding flow cytometry; in the data active = inhibition above about 50%
# Beta2AR agonist – activates human beta-2 adrenergic receptor causing internalization; Am2.2-beta2AR cells, FAP receptor internalization, flow cytometry; response, % (concentration not given with the values); 340,000 compounds, 0.43% hits; AID 504454;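 active = response above a set limit, near 3 SD of response in nonfluorescent compounds, cut at about 42% in these data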
# Target sequence (P07550 whole entry, looked up): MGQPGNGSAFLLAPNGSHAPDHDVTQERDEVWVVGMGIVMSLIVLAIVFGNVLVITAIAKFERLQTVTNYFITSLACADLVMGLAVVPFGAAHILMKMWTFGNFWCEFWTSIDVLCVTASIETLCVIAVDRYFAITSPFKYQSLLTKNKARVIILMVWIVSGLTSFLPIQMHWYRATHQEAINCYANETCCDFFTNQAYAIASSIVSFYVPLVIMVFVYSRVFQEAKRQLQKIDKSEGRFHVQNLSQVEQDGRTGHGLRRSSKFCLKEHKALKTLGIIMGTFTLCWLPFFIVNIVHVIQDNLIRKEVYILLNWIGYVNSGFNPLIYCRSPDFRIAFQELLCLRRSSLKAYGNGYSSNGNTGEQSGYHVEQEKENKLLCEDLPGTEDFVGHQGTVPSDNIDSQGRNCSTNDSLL
# NTR1 ag – activates human neurotensin receptor 1 | P30989 | NTR1-U2OS beta-arrestin-GFP spot imaging, agonist mode | activation, % at 20 µM | 330,000 compounds, 0.17% hits;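 active = activation at or above 40% of the spot to cytoplasm intensity ratio, with at least 20 cells analyzed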
# A1 inh – inhibitors of the anti-apoptotic protein A1, read as caspase activation; caspase activation, % (test concentration not listed); AID 2462; 330,000 compounds, 0.066% hits; MEF A1-2A-BIM cells, Caspase-Glo 3/7 luminescence, 3 h; percent of clofoctol response, vehicle zero;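 active = over half of replicate activation scores above 10%, or exactly half above 10 with the replicate mean above 10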
# GRK2 aptamer HTS – blocks RNA aptamer binding to human GRK2 | bead flow cytometry, FAM-aptamer displacement from GRK2 | P25098 | inhibition of aptamer binding, % at 10 µM | 330,000 compounds, 0.59% hits;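 active = inhibition of aptamer binding above 40%, roughly 3 SD of noise, on plates passing a quality check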;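 also: median bead fluorescence of bound FAM aptamer so fluorescent compounds give negative values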
# Beta2AR ag CP1 – human beta-2 adrenergic receptor agonism, cherry pick; 1,100 compounds, 25% hits; Am2.2-beta2AR cells, FAP surface receptor, flow cytometry; hits give low values; shares compounds with Beta2AR agonist; percent response (surface receptor), % at 10 µM;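 active = surface receptor percent response at or below 58%, roughly 3 SD from nonfluorescent compounds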
# B2AR FAP counter – flagged in Am2.2 fluorescence counterscreen for beta-2AR agonists; 1,100 tested, under 10 active; shares compounds with Beta2AR agonist; Am2.2 cells, FAP fluorogen flow cytometry; hits give low values; calls only at 10 µM;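 active = percent response below a set limit in fluorescence channel 1 and below 50% in channel 8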
# Hits are given with their value; – = inactive; · = not tested or not shown.
SMILES,VLA-4 inh,Beta2AR agonist,NTR1 ag,A1 inh,GRK2 aptamer HTS,Beta2AR ag CP1,B2AR FAP counter
CCCCCCCCNC(=O)/C(C#N)=C/c1ccc2c(c1)OCCO2,–,–,–,–,–,·,·
N#CC1=C(N)OC2=C(CCc3ccccc32)C1c1ccccc1 (stereo unspecified),–,43,–,–,–,28,–
COc1c(F)c(F)c(C(=O)O)c(Nc2cccc(C)c2)c1F,–,–,–,–,–,·,·
COC(=O)[C@]1(Cc2ccccc2)N[C@H](CN(C)S(=O)(=O)c2ccc(C)cc2)[C@@H]2C(=O)N(Cc3ccccc3)C(=O)[C@@H]21,–,–,–,–,–,·,·
COCCN(C(=O)COC(=O)c1cc(C)oc1C)c1c(N)n(Cc2ccccc2)c(=O)[nH]c1=O,–,–,–,–,–,·,·
CCN(CC)c1nc(SCCOC(=O)Nc2ccccc2)nc(N(CC)CC)n1,–,44,–,–,–,–,–
COc1ccc(OC)c(S(=O)(=O)N(C)CC(=O)N2CCN(c3ccccc3F)CC2)c1,–,–,–,–,–,–,–
O=C(Nc1ccc(Nc2ccccc2)cc1)c1ccc(Cl)cc1,–,–,–,–,–,·,·
Cc1ccc(NC(=O)c2ccc(N3CCOCC3)c([N+](=O)[O-])c2)cc1S(=O)(=O)N1CCOCC1,–,49,–,–,–,20,–
CCN(c1ccccc1)S(=O)(=O)c1cccc(C(=O)OCC(=O)Nc2ccc(NC(C)=O)cc2)c1,–,–,–,–,–,·,·
COCCn1c(=S)[nH]c2ccc(N(C)C)cc2c1=O,–,45,–,–,–,–,–
O=C1C=C(NC2CCCC2)CC(c2ccccc2)C1 (stereo unspecified),–,–,–,–,–,–,–
COc1ccc(OC)c(S(=O)(=O)N(C)CC(=O)N2CCN(c3ccc(F)cc3)CC2)c1,–,–,–,–,–,–,–
C=CC[C@H](CC(=O)NCCO)C(=O)N[C@H](COC(=O)[C@H](CC=C)CC(=O)OC(C)(C)C)Cc1c[nH]c2ccccc12,–,–,–,–,–,·,·
CCC(C)NC(=O)Cn1cnc2sc(C)c(S(=O)(=O)N3CCN(c4ncccn4)CC3)c2c1=O (stereo unspecified),–,–,–,–,–,·,·
CCOc1cc(/C=C2\CN(C)C/C(=C\c3ccc(O)c(OCC)c3)C2=O)ccc1O,–,46,–,–,–,–,–
COc1ccccc1OCCCC(=O)Nc1nccs1,–,76,–,–,–,–,–
NC(=O)c1ccsc1NC(=O)COC(=O)COc1ccccc1F,–,–,–,–,–,·,·
CCC(CC)C(=O)Nc1cc(OC)c(OC)cc1C(=O)O,–,92,–,–,–,–,–
Cc1cc(C)n2ncc(/C(N)=N/OC(=O)Nc3ccccc3)c2n1,–,–,–,–,–,·,·
O=C(COc1ccc(S(=O)(=O)N2CCCCC2)cc1)Nc1ccccc1F,–,–,–,–,–,–,–
Cc1ccc([N+](=O)[O-])cc1Nc1nc(N2CCOCC2)nc(N2CCOCC2)n1,–,50,–,–,–,–,–
CC(C)(C)OC(=O)NCc1ccc(CNC(=O)c2nc[nH]c2C(=O)NCc2ccccc2)cc1,–,–,–,–,–,·,·
c1ccc(C2=Nn3c(nnc3-c3cc(-c4ccccc4)n[nH]3)SC2)cc1,–,–,–,–,–,·,·
O=C([C@@H]1Cc2ccccc2CN1)N1CCN(Cc2ccccc2)CC1,–,–,–,–,–,·,·
SMILES,VLA-4 inh,Beta2AR agonist,NTR1 ag,A1 inh,GRK2 aptamer HTS,Beta2AR ag CP1,B2AR FAP counter
CCCCN(CCCC)c1nc2ccccc2nc1NS(=O)(=O)c1ccc(NC(C)=O)cc1,–,119,–,–,–,28,–
Fc1ccc(Sc2nc(-c3ccccc3)nnc2C(F)(F)F)cc1,–,44,–,–,–,21,–
Cc1cccc(CS(=O)(=O)Cc2ccc(C(=O)NC3CCCC3)o2)c1,–,–,–,–,–,·,·
Cc1ccc(N(CC(O)Cn2c3ccccc3c3ccccc32)S(C)(=O)=O)c(C)c1 (stereo unspecified),–,–,–,·,–,·,·
COC(=O)c1cn(CC(=O)Nc2ccc(OC)cc2)c2ccccc12,–,–,–,–,–,·,·
CC1(C(=O)O)CCC(C(=O)Nc2cccc(F)c2)C1(C)C (stereo unspecified),–,–,–,–,–,·,·
CCCCn1c(=N)n(CC(O)COc2cccc(C)c2)c2ccccc21 (stereo unspecified),–,46,–,–,–,–,–
O=C(O)c1ccccc1N=Cc1c(O)n(-c2nccs2)c(=O)c2ccccc12,–,–,–,–,–,·,·
O=C1CC(C(=O)Nc2ccc(C(=O)N3CCOCC3)cc2)C2(CCCCC2)O1 (stereo unspecified),–,52,–,–,–,–,–
Cc1nc(Nc2ccc(C(=O)O)cc2)nc(Nc2ccc(C(=O)O)cc2)c1[N+](=O)[O-],–,–,–,–,–,·,·
CC(=O)c1cccc(N=c2scc(-c3ccc(S(=O)(=O)N4CCOCC4)cc3)n2CCO)c1,–,104,–,–,–,–,–
CC(COc1ccccc1)NC(C)C(O)c1ccc(O)cc1 (stereo unspecified),–,–,–,–,–,–,–
COC(=O)c1cc(NC(=O)Cn2c(=O)oc3ccccc32)cc(C(=O)OC)c1,–,71,–,–,–,–,–
CCN(CC)S(=O)(=O)c1cccc(-n2c(O)c(C=Nc3ccccc3C(=O)O)c3ccccc3c2=O)c1,–,47,–,–,–,–,–
CCN1CCN(c2ccc(NC(=O)c3ccc([N+](=O)[O-])o3)cc2Cl)CC1,·,63,·,·,·,13,–
CCOC(=O)c1ccc(NC(=O)Nc2ccon2)cc1,–,44,–,–,–,–,–
CNCc1ccccc1Sc1cc(O)ccc1O,–,68,–,–,–,–,–
COc1ccc(S(=O)(=O)N2CCOCC2)cc1NC(=O)c1ccccc1C,–,–,–,–,–,·,·
Cn1c(=O)c2c(SCC(=O)N3CCOCC3)nc(-c3ccccc3Cl)nc2n(C)c1=O,–,–,–,–,–,·,·
S=C(NCc1ccccc1)N1CCCCC1,–,–,–,–,–,·,·
COc1ccc(OC)c(S(=O)(=O)N(C)CC(=O)N2CCN(c3cccc(Cl)c3)CC2)c1,–,–,–,–,–,–,–
O=C(COC(=O)C1C2CC3OC(=O)C1C3C2)Nc1ccc(Br)cc1 (stereo unspecified),–,–,–,–,–,·,·
OCC(CBr)(CBr)CBr,–,–,–,–,–,·,·
COc1ccc(NC(=O)COC(=O)CO/N=C(\C)c2ccc3c(c2)OCO3)cc1S(N)(=O)=O,–,–,–,–,–,·,·
CC(C)Sc1ccccc1C(=O)Nc1ccc2c(c1)n(C)c(=O)n2C,–,–,–,–,–,·,·
O=C(CN1CCCC1c1cccs1)N1CCN(S(=O)(=O)c2ccccc2)CC1 (stereo unspecified),·,–,–,·,·,·,·
COC(=O)C1=C(C)N(Cc2ccccc2)C(=NCc2ccc(OC)cc2)N[C@H]1c1cccc(F)c1,–,–,–,–,–,·,·
Cc1ccc(NC(=O)c2ccco2)c(NC(=O)c2ccc(Cl)cc2)c1,–,–,–,–,–,·,·

# Screening data (PubChem BioAssay)
